Drawing on PubChem BioAssay (NCATS), this text covers efficacy, outcome and AC50 for 25 compounds.

For experiment [1] the following is noted: Ebola virus entry assay, green fluorescence channel.
The conditions of experiment [2]: Ebola virus entry assay, blue channel fluorescence.
For experiment [3] the following is noted: Ebola virus entry assay, ratio channel.
For experiment [4] the following is noted: Ebola virus entry assay, green channel fluorescence.
The conditions of experiment [5]: Ebola virus entry assay, reporter ratio channel; Channel type: primary.
For experiment [6] the following is noted: Ebola virus entry assay, blue channel (ratio component).

Unmarked numbers belong to inactive results. For part of these data: Measured potencies and affinities stand elsewhere. Activity calls are given as the source filed them. No rule for the calls is given here. Square brackets hold non-standard residues; d marks the D form. Peptide text beside a SMILES is read from it. * marks the point of attachment. Sta = CC(C)C[C@H](N)[C@@H](O)CC(=O)O; Isovaleryl = CC(C)CC(=O)*
For efficacy in this document: 0% is about no effect.

Consider `CN(C)C(=O)CNC(=O)Cc1ccccc1`, for which the efficacy in experiment [1] is 16.6%. Also, the call in experiment [2], in experiment [3], in experiment [4], in experiment [5] and in experiment [6] was inactive.

For the compound `Cc1ccc(/C=N/n2c(-c3ccccc3)csc2=S)cc1`, in experiment [1], the efficacy is 32.3%. The compound was classed as inactive in experiment [2], in experiment [3], in experiment [4], in experiment [5] and in experiment [6].

Turning to `CC(C(=O)O)c1ccc2c(c1)Cc1cccnc1O2` (stereo not given), the efficacy in experiment [1] is -16.5%. Further, the outcome in experiment [2], in experiment [3], in experiment [4], in experiment [5] and in experiment [6] was inactive.

`COc1ccccc1OC(=O)Oc1ccccc1OC`: the efficacy in experiment [1] was -25.8%. Further, the compound was classed as inactive in experiment [2], in experiment [3], in experiment [4], in experiment [5] and in experiment [6].

Consider `CN(C)CCC(c1ccccc1)c1ccccn1` (stereo not given), for which, in experiment [1], the efficacy was 12.6%. Further, the result in experiment [2], in experiment [3], in experiment [4], in experiment [5] and in experiment [6] was inactive.

With `C[N+](C)(C)CCCCCCCCCC[N+](C)(C)C`, in experiment [1], the efficacy is -18%. Besides, the call in experiment [2], in experiment [3], in experiment [4], in experiment [5] and in experiment [6] was inactive.

Regarding `CCCCCC1Nc2cc(C(F)(F)F)c(S(N)(=O)=O)cc2S(=O)(=O)N1` (stereo not given), the efficacy in experiment [1] is -15.8%. Also, the call in experiment [2], in experiment [3], in experiment [4], in experiment [5] and in experiment [6] was inactive.

Consider `CC(C)(C)NCC(O)COc1cccc2c1CCC(=O)N2` (stereo not given), for which the efficacy in experiment [1] was -22.9%. The result in experiment [2], in experiment [3], in experiment [4], in experiment [5] and in experiment [6] was inactive.

`Oc1c(I)cc(Cl)c2cccnc12`: the efficacy in experiment [1] was 46.4%. Also, the call in experiment [2], in experiment [3], in experiment [4], in experiment [5] and in experiment [6] was inactive.

On to `O=C1OC(c2ccc(O)cc2)(c2ccc(O)cc2)c2ccccc21`, for which the efficacy in experiment [1] is -10.1%. The compound was called inactive in experiment [2], in experiment [3], in experiment [4], in experiment [5] and in experiment [6].

Turning to `COc1ccc(CN(CCN(C)C)c2ncccn2)cc1`, the efficacy in experiment [1] is -18%. Moreover, the outcome in experiment [2], in experiment [3], in experiment [4], in experiment [5] and in experiment [6] was inactive.

Turning to `CC(=O)[C@H]1CC[C@H]2[C@@H]3CC=C4C[C@@H](O)CC[C@]4(C)[C@H]3CC[C@]12C`, in experiment [1], the efficacy was -13.3%. The compound was called inactive in experiment [2], in experiment [3], in experiment [4], in experiment [5] and in experiment [6].

For `O=C(O)/C=C/c1ccc(Cn2ccnc2)cc1`, the efficacy in experiment [1] was -14.9%. Moreover, the compound was classed as inactive in experiment [2], in experiment [3], in experiment [4], in experiment [5] and in experiment [6].

For `CCCCOc1ccc(CC(=O)NO)cc1`, in experiment [1], the efficacy is -9.53%. The compound was classed as inactive in experiment [2], in experiment [3], in experiment [4], in experiment [5] and in experiment [6].

In the case of `O=C(OCC(COC(=O)c1cccnc1)(COC(=O)c1cccnc1)COC(=O)c1cccnc1)c1cccnc1`, in experiment [1], the efficacy was -29.2%. Further, the call in experiment [2], in experiment [3], in experiment [4], in experiment [5] and in experiment [6] was inactive.

As for `CC(=O)/C=C/C=C1/C2CCC(C2)C1(C)C` (stereo not given), in experiment [1], the efficacy is -14.5%. Moreover, the call in experiment [2], in experiment [3], in experiment [4], in experiment [5] and in experiment [6] was inactive.

`COc1cc(OC)cc(OC)c1`: the efficacy in experiment [1] was -13.9%. The compound was classed as inactive in experiment [2], in experiment [3], in experiment [4], in experiment [5] and in experiment [6].

Turning to `NC(=O)NNc1ccccc1`, in experiment [1], the efficacy is -21.6%. The compound was classed as inactive in experiment [2], in experiment [3], in experiment [4], in experiment [5] and in experiment [6].

For `CCOC(=O)c1cc(=O)c2c(OCC(COc3cccc4oc(C(=O)OCC)cc(=O)c34)OC(=O)[C@@H](N)CCCCN)cccc2o1`, in experiment [1], the efficacy is -21.2%. The result in experiment [2], in experiment [3], in experiment [4], in experiment [5] and in experiment [6] was inactive.

Regarding `Oc1ccc(C(O)CNCCCCCCNCC(O)c2ccc(O)c(O)c2)cc1O` (stereo not given), in experiment [1], the efficacy was 16%. The compound was classed as inactive in experiment [2], in experiment [3], in experiment [4] and in experiment [6]. The concentration at half-maximal activity (AC50) (commonly the concentration at which the activity in the assay is half-maximal) in experiment [5] is 44.7 µM (active).

With `COc1cc(NS(=O)(=O)c2ccc(N)cc2)ncn1`, the efficacy in experiment [1] was 14.9%. Besides, the compound was called inactive in experiment [2], in experiment [3], in experiment [4], in experiment [5] and in experiment [6].

For the compound `CCCCN1CCCC[C@H]1C(=O)Nc1c(C)cccc1C`, the efficacy in experiment [1] is 30%. Besides, the compound was classed as inactive in experiment [2], in experiment [3], in experiment [4] and in experiment [6]. The AC50 in experiment [5] was 39.8 µM (active).

Take `CCOC(=O)[C@@](C)(N)Cc1ccc(O)c(O)c1`: in experiment [1], the efficacy was 38.1%. For the same compound, the call in experiment [2], in experiment [3], in experiment [4], in experiment [5] and in experiment [6] was inactive.

Consider `Cc1c(N)c(=O)n(-c2ccccc2)n1C`, for which, in experiment [1], the efficacy was -25.5%. Further, the call in experiment [2], in experiment [3], in experiment [4], in experiment [5] and in experiment [6] was inactive.

For the compound `CC(C)CC(=O)N[C@H](C(=O)N[C@H](C(=O)N[C@@H](CC(C)C)[C@@H](O)CC(=O)N[C@@H](C)C(=O)N[C@@H](CC(C)C)[C@@H](O)CC(=O)O)C(C)C)C(C)C` (Isovaleryl-VV[Sta]A[Sta]-OH), in experiment [1], the efficacy is -12.4%. Further, the call in experiment [2], in experiment [3], in experiment [4], in experiment [5] and in experiment [6] was inactive.
